Assay results as given in PubChem BioAssay (Tox21).
Results filed as inconclusive are left out. Calls of active or inactive are those of the source. Unless noted, calls come from the whole dose curve; as a rule, active = well fitted curve in the direction sought with a large enough effect in the repeat runs; inconclusive = weak or mixed curves; inactive = no such curve, though single readings can be large; an effect the other way counts as inactive or inconclusive.

Columns and labels:
[1] = A CellTox Green Cytotoxicity Assay to monitor cytotoxicity in HEK293 cells - 32 hour (AID 1224881); note: nearly all actives have a fitted effect of over 40% in size
How it was run: (§1)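 Fluorescence intensity, read at 0, 8, 16, 24, 32 and 40 h of compound treatment, reflected dye binding to DNA of dead HEK293 cells; compounds (23 nL, DMSO) were added 5 h after plating cells with reagent.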

[2] = A CellTox Green Cytotoxicity Assay to monitor cytotoxicity in HepG2 cells - 0 hour (AID 1224882); note: nearly all actives have a fitted effect of over 35% in size
How it was run: (§2)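 Using 1536-well format, dye-containing HepG2 suspension was seeded, allowed 5 h at 37 C/5% CO2, dosed by pintool with compounds, positive and negative controls, and imaged for fluorescence across 40 h.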

[3] = A CellTox Green Cytotoxicity Assay to monitor cytotoxicity in HepG2 cells - 32 hour (AID 1224883); note: nearly all actives have a fitted effect of over 50% in size
How it was run: as §2

[4] = A CellTox Green Cytotoxicity Assay to monitor cytotoxicity in HEK293 cells - 8 hour (AID 1224884); note: nearly all actives have a fitted effect of over 35% in size
How it was run: as §1

[5] = qHTS RealTime-Glo MT Cell Viability Assay in HepG2 cells - 16 hour (AID 1224885); note: nearly all actives have a fitted effect of over 50% in size
How it was run: (§3)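 Real-time, nonlytic viability: 600 HepG2 cells/well mixed with NanoLuc enzyme plus prosubstrate; 5 h settle, compound (DMSO) added by pintool; luminescence monitored over 40 h at 37 C.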

[6] = qHTS RealTime-Glo MT Cell Viability Assay in HEK293 cells - 24 hour (AID 1224886); note: top concentration of the series differs between compounds; nearly all actives have a fitted effect of over 50% in size
How it was run: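 Cells + reagent dispensed (600 cells/well, HEK293) → 5 h at 37 C/5% CO2 → 23 nL compound in DMSO pinned → 40 h at 37 C → luminescence read at 0, 8, 16, 24, 32, 40 h.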

[7] = qHTS RealTime-Glo MT Cell Viability Assay in HEK293 cells - 8 hour (AID 1224887); note: top concentration of the series differs between compounds; nearly all actives have a fitted effect of over 50% in size
How it was run: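 Viable HEK293 cells reduce a cell-permeant prosubstrate; the product diffuses out and is consumed by NanoLuc in the medium to give light. Compounds went in after a 5 h incubation and plates were read over the treatment course.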

[8] = A CellTox Green Cytotoxicity Assay to monitor cytotoxicity in HEK293 cells - 16 hour (AID 1224888); note: nearly all actives have a fitted effect of over 35% in size
How it was run: as §1

[9] = qHTS RealTime-Glo MT Cell Viability Assay in HepG2 cells - 0 hour (AID 1224889); note: nearly all actives have a fitted effect of over 50% in size
How it was run: as §3

[10] = A CellTox Green Cytotoxicity Assay to monitor cytotoxicity in HepG2 cells - 8 hour (AID 1224890); note: nearly all actives have a fitted effect of over 45% in size
How it was run: as §2

[11] = qHTS assay to identify small molecule antagonists of the androgen receptor (AR) signaling pathway using the MDA cell line in the presence of 0.5 nM R1881 - cell viability counter screen (AID 1259242); note: nearly all actives have a fitted effect of over 45% in size
How it was run: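 Viability of MDA-kb2 cells was multiplexed with the luciferase AR readout; after 16 hr with compounds and R1881 at 0.5 nM final, CellTiter-Fluor fluorescence was recorded.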

[12] = qHTS assay to identify small molecule phospholipidosis (PLD) inducers (AID 1259344; active = well fitted curve in the direction sought with a large enough effect; an effect the other way counts as inactive or inconclusive)
How it was run: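 HepG2 cells, 900/well, treated with compound plus LipidTOX Red for 24 h at 37 C; amiodarone positive and DMSO negative controls. Fixed with paraformaldehyde/Hoechst, then high-content imaging scored LipidTOX pit count and integrated intensity per well and per cell.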

[13] = qHTS assay to identify small molecule HDAC inhibitors (AID 1259364);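 note: wild-type HCT-116 cells with endogenous class I/II HDAC activity; top concentration of the series differs between compounds; nearly all actives have a fitted effect of over 45% in size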
How it was run: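 Read-out: luminescence of HDAC-Glo I/II reagent, 30 min RT, reflecting class I/II deacetylase activity in whole HCT-116 cells pre-exposed 2 h to DMSO-dissolved compounds.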

[14] = qHTS assay to identify small molecule HDAC inhibitors - cell viability counter screen (AID 1259365)
How it was run: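 Following a 2hr exposure of overnight-plated wild-type HCT-116 cells to DMSO-delivered compounds, CellTiter-Glo was added and luminescence recorded after 30min at room temperature.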

[15] = qHTS assay to identify small molecule agonists of the sonic hedgehog signaling (Shh) pathway - cell viability counter screen (AID 1259366); note: nearly all actives have a fitted effect of over 50% in size
How it was run: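 After a 4hr attachment at 37C, NIH/3T3 cells bearing an integrated Gli1-driven luciferase reporter were dosed with compounds. Treatment lasted 24hr, with the final hour including CellTiter-Fluor for a fluorescence viability measurement.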

[16] = qHTS assay to identify small molecule antagonists of the sonic hedgehog signaling (Shh) pathway - cell viability counter screen (AID 1259367); note: nearly all actives have a fitted effect of over 55% in size
How it was run: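 NIH/3T3-derived Gli1-Luc reporter cells, 2,000/well, plated 4 hr before compound addition, then stimulated with conditioned medium for 24 hr at 37C. Viability measured in the same wells by CellTiter-Fluor fluorescence, reagent added at 23 hr for 1 hr.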

[17] = qHTS assay to identify small molecule agonists of the sonic hedgehog signaling (Shh) pathway (AID 1259368; calls by dose curve;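 note: NIH/3T3-derived 3T3Gli1-Luc cells carrying a stable Gli1-driven firefly luciferase reporter; series mostly up to about 92 µM; nearly all actives have a fitted effect of over 15% in size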)
How it was run: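 A Gli1 transcriptional response element controlled firefly luciferase in 3T3Gli1-Luc cells. Compounds and a positive control were added 4 hr after plating, and cells were incubated a further 24 hr at 37 C before luminescence detection.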

[18] = qHTS assay to identify small molecule antagonists of the estrogen receptor alpha (ER-alpha) signaling pathway using the BG1 cell line in the presence of 0.1 nM 17-beta-estradiol - cell viability counter screen (AID 1259241); note: nearly all actives have a fitted effect of over 40% in size
How it was run: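 Measures cytotoxicity alongside the ER-alpha antagonist readout: VM7Luc4E2 cells, charcoal-stripped serum, 0.1 nM 17beta-estradiol final, 22 hr compound incubation at 37C, CellTiter-Fluor fluorescence.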

[19] = target: Estrogen receptor (Homo sapiens) (UniProt P03372); experiment: qHTS assay to identify small molecule antagonists of the estrogen receptor alpha (ER-alpha) signaling pathway using the BG1 cell line in the presence of 0.1 nM 17-beta-estradiol (AID 1259244); note: nearly all actives have a fitted effect of over 50% in size
How it was run: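 Estradiol at 0.1 nM (final) stimulates the endogenous ER-alpha of VM7Luc4E2 cells carrying an ERE-driven luciferase; compounds are co-incubated 22 h at 37C and luciferase output quantified by luminescence.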

[20] = target: Androgen receptor (Homo sapiens) (UniProt P10275); experiment: qHTS assay to identify small molecule antagonists of the androgen receptor (AR) signaling pathway using the MDA cell line in the presence of 0.5 nM R1881 (AID 1259243); note: nearly all actives have a fitted effect of over 50% in size
How it was run: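 Reporter cells cultured without CO2 receive test chemicals, then 0.5 nM R1881 final; after 16 hr at 37C, ONE-Glo is added and light output recorded.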

Measured: Potency

Sequence of Estrogen receptor (Homo sapiens) (P03372 whole entry, looked up): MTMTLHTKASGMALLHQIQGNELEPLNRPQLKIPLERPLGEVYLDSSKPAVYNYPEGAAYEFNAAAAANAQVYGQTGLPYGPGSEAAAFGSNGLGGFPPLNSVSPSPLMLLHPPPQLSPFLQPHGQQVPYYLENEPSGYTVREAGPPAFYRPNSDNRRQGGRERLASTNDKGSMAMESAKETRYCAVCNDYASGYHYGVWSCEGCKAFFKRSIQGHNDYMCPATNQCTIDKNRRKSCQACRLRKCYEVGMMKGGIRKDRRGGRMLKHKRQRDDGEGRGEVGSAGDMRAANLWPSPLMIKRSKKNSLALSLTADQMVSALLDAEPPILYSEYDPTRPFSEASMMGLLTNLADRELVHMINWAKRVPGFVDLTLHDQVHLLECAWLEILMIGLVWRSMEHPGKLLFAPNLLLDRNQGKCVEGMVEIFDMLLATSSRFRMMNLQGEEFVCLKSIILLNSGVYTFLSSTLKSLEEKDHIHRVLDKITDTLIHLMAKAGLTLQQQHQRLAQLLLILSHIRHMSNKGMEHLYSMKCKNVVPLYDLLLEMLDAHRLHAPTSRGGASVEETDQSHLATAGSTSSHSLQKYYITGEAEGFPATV
Sequence of Androgen receptor (Homo sapiens) (P10275 whole entry, looked up): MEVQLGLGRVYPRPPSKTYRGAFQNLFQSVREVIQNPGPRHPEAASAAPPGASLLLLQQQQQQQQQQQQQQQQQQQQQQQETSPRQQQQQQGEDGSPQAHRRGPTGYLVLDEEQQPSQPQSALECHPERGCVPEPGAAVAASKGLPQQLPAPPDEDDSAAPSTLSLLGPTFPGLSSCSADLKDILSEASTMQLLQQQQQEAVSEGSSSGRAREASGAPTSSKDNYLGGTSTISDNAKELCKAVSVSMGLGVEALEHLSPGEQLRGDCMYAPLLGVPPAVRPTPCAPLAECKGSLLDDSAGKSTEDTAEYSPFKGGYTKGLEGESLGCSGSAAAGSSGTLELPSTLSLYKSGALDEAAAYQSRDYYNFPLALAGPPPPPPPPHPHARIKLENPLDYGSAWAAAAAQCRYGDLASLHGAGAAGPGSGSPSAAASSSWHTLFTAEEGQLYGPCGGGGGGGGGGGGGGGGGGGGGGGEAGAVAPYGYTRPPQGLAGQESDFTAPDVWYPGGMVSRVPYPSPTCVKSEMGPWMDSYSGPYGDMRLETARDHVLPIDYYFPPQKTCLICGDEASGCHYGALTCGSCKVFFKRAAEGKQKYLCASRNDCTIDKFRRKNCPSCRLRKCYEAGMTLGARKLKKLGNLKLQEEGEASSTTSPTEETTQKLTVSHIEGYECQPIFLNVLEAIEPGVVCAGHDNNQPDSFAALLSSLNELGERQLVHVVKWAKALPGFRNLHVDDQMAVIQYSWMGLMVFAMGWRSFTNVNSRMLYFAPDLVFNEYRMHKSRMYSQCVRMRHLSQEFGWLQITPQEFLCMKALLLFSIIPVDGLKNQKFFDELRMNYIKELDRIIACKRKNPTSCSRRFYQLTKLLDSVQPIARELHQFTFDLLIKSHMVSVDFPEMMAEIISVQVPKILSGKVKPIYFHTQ

CCCN(CCC)C(=O)C(CCC(=O)O)NC(=O)c1ccccc1 (stereo unspecified)
inactive: [1] | [2] | [3] | [4] | [5] | [6] | [7] | [8] | [9] | [10] | [11] | [12] | [13] | [14] | [15] | [16] | [17]

CN1CCN(c2c(F)cc3c(=O)c(C(=O)O)cn4c3c2SCC4)CC1
inactive: [1] | [2] | [3] | [4] | [5] | [6] | [7] | [9] | [10] | [18] | [11] | [19] | [12] | [13] | [14] | [17]

CCCCNCCCC
inactive: [1] | [2] | [3] | [4] | [5] | [6] | [7] | [9] | [10] | [18] | [11] | [13] | [14] | [16]

CS(=O)(=O)c1ccc([C@@H](O)[C@@H](CF)NC(=O)C(Cl)Cl)cc1
inactive: [1] | [2] | [3] | [4] | [5] | [6] | [7] | [9] | [10] | [18] | [11] | [19] | [12] | [13] | [14] | [15] | [16] | [17]

Oc1ccccc1C=NCc1ccccc1
inactive: [1] | [2] | [3] | [4] | [5] | [6] | [7] | [9] | [10] | [11] | [12] | [13] | [14] | [15] | [16] | [17]

O=S(=O)(O)C(F)(F)F
inactive: [1] | [2] | [3] | [4] | [5] | [6] | [8] | [9] | [10] | [18] | [11] | [19] | [13] | [14] | [15] | [16] | [17]

CCCCNc1cc(C(=O)O)cc(S(N)(=O)=O)c1Oc1ccccc1
inactive: [1] | [2] | [3] | [4] | [5] | [6] | [7] | [8] | [9] | [18] | [11] | [12] | [13] | [14] | [15] | [17]

Cc1c[nH]c(=S)[nH]c1=O
inactive: [1] | [2] | [3] | [4] | [5] | [6] | [7] | [9] | [10] | [18] | [11] | [19] | [13] | [14] | [16] | [17]

C1CCOC1
inactive: [1] | [2] | [3] | [4] | [5] | [6] | [7] | [9] | [10] | [18] | [11] | [13] | [14] | [15] | [16] | [17]

Cc1ccsc1C(=CCCN1CCC[C@@H](C(=O)O)C1)c1sccc1C
inactive: [1] | [2] | [3] | [4] | [5] | [7] | [8] | [9] | [10] | [18] | [11] | [20] | [19] | [12] | [13] | [14] | [15] | [16] | [17]

Cc1c(C(=O)NCCO)[n+](=O)c2ccccc2n1[O-]
inactive: [1] | [2] | [3] | [4] | [5] | [6] | [7] | [9] | [10] | [18] | [11] | [20] | [12] | [13] | [14] | [15] | [16] | [17]

O=C(CC(=O)C(F)(F)F)c1ccccc1
inactive: [1] | [2] | [3] | [4] | [5] | [6] | [7] | [9] | [10] | [18] | [11] | [19] | [13] | [14] | [15] | [16]

CCCCC1CCC(=O)O1 (stereo unspecified)
inactive: [1] | [2] | [3] | [4] | [5] | [6] | [7] | [9] | [10] | [18] | [11] | [19] | [13] | [14] | [15] | [16]

c1ccc(CN(CC2=NCCN2)c2ccccc2)cc1
inactive: [1] | [2] | [3] | [4] | [5] | [6] | [7] | [8] | [9] | [10] | [11] | [19] | [12] | [13] | [14] | [15] | [17]

CO[C@@]1(NC(=O)CSCC#N)C(=O)N2C(C(=O)O)=C(CSc3nnnn3C)CS[C@@H]21
inactive: [1] | [2] | [3] | [4] | [5] | [6] | [7] | [9] | [10] | [18] | [11] | [19] | [12] | [13] | [14] | [15] | [16] | [17]

O=C(C(Cl)Cl)N1CCOC12CCCCC2
inactive: [1] | [2] | [3] | [4] | [5] | [6] | [7] | [9] | [10] | [18] | [11] | [19] | [13] | [14] | [15] | [17]

CCN(CC)CC1CCCCN1CC(=O)N1c2ccccc2C(=O)Nc2cccnc21 (stereo unspecified)
inactive: [1] | [2] | [3] | [4] | [5] | [6] | [7] | [9] | [10] | [18] | [11] | [19] | [12] | [13] | [14] | [15] | [17]

CC1=C(CC(=O)O)c2cc(F)ccc2/C1=C\c1ccc(S(C)(=O)=O)cc1
inactive: [1] | [2] | [3] | [4] | [5] | [7] | [8] | [9] | [10] | [18] | [11] | [20] | [19] | [12] | [13] | [14] | [16] | [17]
